PubChem BioAssay (Tox21)
Results filed as inconclusive are left out. Unmarked numbers belong to inactive results. Calls of active or inactive are those of the source. Unless noted, calls follow the shape of the full dose curve.

test system: not listed separately; assay: qHTS assay to identify small molecule agonists of the estrogen related receptor signaling pathway with the pleiotropic PPARgamma coactivator (PGC) from Tox21 10K library (AID 1224842; active = well fitted activation curve with a large enough effect in the repeat runs; also: nearly all actives have a fitted effect of over 15% in size); conditions: PGC/ERR reporter cell line, luciferase ONE-Glo, 18 h; series mostly up to 92.4 µM; activation: at the top concentration
Method in brief: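 PGC/ERR reporter cells (NTP line) were seeded 2,000 per well, rested 6 h at 37 C/5% CO2, then pin-dosed with compounds in DMSO for 18 h at 37 C; luciferase read by One-Glo luminescence after 30 min at room temperature.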
% is scaled to controls: 0 for no effect and ±100 for the full control effect.

Point of comparison: CCS(=O)(=O)CCSP(=O)(OC)OC, “activation” value 0.192%. Against it:
- COCC(=O)N(c1c(C)cccc1C)N1CCOC1=O — lower, 0.106%
- CNNC — higher, 0.247%
- CCC(Cl)[N+](=O)[O-] (stereo not given) — lower, -8.39%
- CC(Cl)(Cl)[N+](=O)[O-] — lower, -0.22%
- CC1CCCCC1NC(=O)Nc1ccccc1 (stereo not given) — higher, 7.22%
- CCCSP(=S)(OCC)Oc1ccc(Cl)cc1Cl (stereo not given) — lower, -2.74%
- COC(=O)c1ccccc1S(=O)(=O)NC(=O)N(C)c1nc(C)nc(OC)n1 — lower, -5.22%
- CNC(=O)Oc1ccccc1C1OCCO1 — lower, -0.728%
- CCOc1nc(C(Cl)(Cl)Cl)ns1 — lower, -6.83%
- O=CNC(N1CCN(C(NC=O)C(Cl)(Cl)Cl)CC1)C(Cl)(Cl)Cl (stereo not given) — lower, -7.43%
- Cc1cc(C)nc(Nc2ccccc2)n1 — higher, 5.45%
- CCCCC(=O)Cl — lower, -0.335%
- CCCCN(CCCCO)N=O — lower, -0.492%
- COc1cccc2c1cc([N+](=O)[O-])c1c(C(=O)O)cc3c(c12)OCO3 — lower, -5.41%
- C#CCN1C(=O)COc2cc(F)c(N3C(=O)C4=C(CCCC4)C3=O)cc21 — lower, -10.8%
- [As]#[In] — higher, 3.61%
- N#CCBr — lower, -1.19%
- CCC(C)n1c(=O)[nH]c(C)c(Br)c1=O (stereo not given) — lower, 0.179%
- C=C(C)CN(CC)c1c([N+](=O)[O-])cc(C(F)(F)F)cc1[N+](=O)[O-] — higher, 0.727%
- CCCCOC(=O)[C@@H](C)Oc1ccc(Oc2ccc(C#N)cc2F)cc1 — higher, 1.43%
- CCC#N — lower, 0.182%
- CSc1ccc(C(=O)C(C)(C)N2CCOCC2)cc1 — lower, -13.3%
- N#CCNCC#N — higher, 5.57%
- CC(=O)CCc1ccc2c(c1)OCO2 — higher, 1.99%

Point of comparison: CCOC(=O)C1(c2ccccc2)CCN(CCc2ccc(N)cc2)CC1, “activation” value -8.7% [at 42.5 µM]. Against it:
- CC(=O)Nc1cc([As](=O)(O)O)ccc1O — higher, -4.04% [at 42.5 µM]
- Cc1nnc2n1-c1sc(CCC(=O)N3CCOCC3)cc1C(c1ccccc1Cl)=NC2 — higher, 3.25% [at 42.5 µM]
- CC(=O)[C@H]1CC[C@H]2[C@@H]3CC[C@H]4C[C@H](O)CC[C@]4(C)[C@H]3C(=O)C[C@]12C — higher, -8.3% [at 42.5 µM]
- C[C@]12CC[C@H]3[C@@H](CCC4=CC(=O)CC[C@@]43C)[C@@H]1CC[C@@H]2C(=O)O — higher, 1.54% [at 42.5 µM]

Compound CC1=C(C(=O)O)N2C(=O)[C@@H](N)[C@H]2SC1 has an activation of 0.483% [at 19 µM].

target: Thyrotropin receptor (Homo sapiens) (UniProt P16473); assay: qHTS assay to identify small molecule agonists of the thyroid stimulating hormone receptor (TSHR) signaling pathway (AID 1224843); conditions: TSHR-HEK293 cells, cAMP HTRF, agonist mode, 30 min; series mostly up to 92.4 µM; activation: at the top concentration; also: nearly all actives have a fitted effect of over 45% in size; also: potency is read from the fitted curve at half-maximal effect
Sequence (P16473 whole entry, looked up): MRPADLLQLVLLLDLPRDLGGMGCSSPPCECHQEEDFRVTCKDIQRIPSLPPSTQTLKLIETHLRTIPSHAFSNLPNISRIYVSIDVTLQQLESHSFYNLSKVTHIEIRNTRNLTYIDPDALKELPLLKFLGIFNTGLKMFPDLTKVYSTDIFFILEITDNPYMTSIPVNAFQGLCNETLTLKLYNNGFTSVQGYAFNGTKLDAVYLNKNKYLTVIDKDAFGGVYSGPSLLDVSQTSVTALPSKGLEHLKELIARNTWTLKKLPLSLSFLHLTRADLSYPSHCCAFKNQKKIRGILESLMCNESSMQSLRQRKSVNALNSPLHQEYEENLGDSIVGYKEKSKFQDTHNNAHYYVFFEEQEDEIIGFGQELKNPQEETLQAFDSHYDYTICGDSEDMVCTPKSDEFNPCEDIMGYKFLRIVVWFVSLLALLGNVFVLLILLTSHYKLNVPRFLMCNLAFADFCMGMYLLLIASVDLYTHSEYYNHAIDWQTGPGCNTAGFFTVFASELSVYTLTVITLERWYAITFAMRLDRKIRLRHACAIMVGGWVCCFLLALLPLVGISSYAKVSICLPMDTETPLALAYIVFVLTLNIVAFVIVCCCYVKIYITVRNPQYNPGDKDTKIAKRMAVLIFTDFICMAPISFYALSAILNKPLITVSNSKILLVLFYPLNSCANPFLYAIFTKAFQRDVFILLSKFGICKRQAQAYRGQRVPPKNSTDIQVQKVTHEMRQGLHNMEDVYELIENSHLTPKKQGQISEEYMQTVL
Method in brief: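 TSHR-expressing HEK293 cells (800 per well) were exposed to compounds for 30 min at room temperature. cAMP was then detected by HTRF competition with cAMP-d2 and anti-cAMP cryptate, read after 1 h at room temperature. Fifteen concentrations, triplicate.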

Point of comparison: CC(=O)Nc1cc([As](=O)(O)O)ccc1O, “activation” value 4.23% [at 42.5 µM]. Against it:
- Cc1ncc2n1-c1ccc(Cl)cc1C(c1ccccc1F)=NC2 — lower, 1.85% [at 42.5 µM]
- Cc1nnc2n1-c1sc(CCC(=O)N3CCOCC3)cc1C(c1ccccc1Cl)=NC2 — lower, -1.32% [at 42.5 µM]
- C[C@]12CC[C@H]3[C@@H](CCC4=CC(=O)CC[C@@]43C)[C@@H]1CC[C@@H]2C(=O)O — lower, -7.27% [at 42.5 µM]
- Fc1cc(Br)ccc1CBr — lower, -2.6% [at 42.5 µM]
- CCOC(=O)C1(c2ccccc2)CCN(CCc2ccc(N)cc2)CC1 — higher, 5.83% [at 42.5 µM]

Point of comparison: CCCSC(=O)Cl, “activation” value 2.36%. Against it:
- CCC(Cl)[N+](=O)[O-] (stereo not given) — lower, -4.35%
- CC(Cl)(Cl)[N+](=O)[O-] — lower, -3.72%
- CC1CCCCC1NC(=O)Nc1ccccc1 (stereo not given) — lower, -11%
- CCCSP(=S)(OCC)Oc1ccc(Cl)cc1Cl (stereo not given) — lower, -30.5%
- CNC(=O)N(C)c1nc2ccccc2s1 — lower, -0.408%
- CCOc1nc(C(Cl)(Cl)Cl)ns1 — lower, -6.91%
- O=CNC(N1CCN(C(NC=O)C(Cl)(Cl)Cl)CC1)C(Cl)(Cl)Cl (stereo not given) — lower, -22.1%
- Cc1cc(C)nc(Nc2ccccc2)n1 — lower, -15.1%
- CCCCC(=O)Cl — higher, 10.3%
- CCCCN(CCCCO)N=O — lower, -4.14%
- COc1cccc2c1cc([N+](=O)[O-])c1c(C(=O)O)cc3c(c12)OCO3 — lower, -0.493%
- C#CCN1C(=O)COc2cc(F)c(N3C(=O)C4=C(CCCC4)C3=O)cc21 — lower, -4.27%
- [As]#[In] — higher, 11.2%
- N#CCBr — lower, 1.7%
- CCC(C)n1c(=O)[nH]c(C)c(Br)c1=O (stereo not given) — lower, -4.04%
- CCS(=O)(=O)CCSP(=O)(OC)OC — lower, 1.96%
- OCCSCSCCO — lower, 1.91%
- CCC#N — lower, 1.89%
- CCC(=O)c1ccccc1 — lower, -15.4%
- N#CCNCC#N — lower, -9.83%
- CC(=O)CCc1ccc2c(c1)OCO2 — lower, -8.57%

With CC1=C(C(=O)O)N2C(=O)[C@@H](N)[C@H]2SC1 the activation was 0.53% [at 19 µM].

In the case of CSc1ccc(C(=O)C(C)(C)N2CCOCC2)cc1, the Potency was 2.73 µM (active).

test system: not listed separately; assay: qHTS assay to identify small molecule agonists of the hypoxia (HIF-1) signaling pathway - cell viability counter screen (AID 1224844); conditions: HRE-bla ME-180 viability, CellTiter-Glo luminescence, 17 h; series mostly up to 76.8 µM; activity change, negative = cytotoxicity: at the top concentration; also: nearly all actives have a fitted effect of over 50% in size; also: potency is read from the fitted curve at half-maximal effect
Method in brief: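 Tox21 10K compounds were added to HRE-bla ME-180 cells (0.5% dialyzed FBS) and incubated 17 hrs at 37C; ATP-based CellTiter-Glo luminescence then reported cell viability in the same wells.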

Point of comparison: CNC(=O)N(C)c1nc2ccccc2s1, “activity change, negative = cytotoxicity” value -9.3%. Against it:
- COCC(=O)N(c1c(C)cccc1C)N1CCOC1=O — higher, 3.61%
- CNNC — higher, -0.343%
- CCCSC(=O)Cl — higher, -3.7%
- CC(Cl)(Cl)[N+](=O)[O-] — higher, 0.554%
- CCCSP(=S)(OCC)Oc1ccc(Cl)cc1Cl (stereo not given) — higher, -0.877%
- COC(=O)c1ccccc1S(=O)(=O)NC(=O)N(C)c1nc(C)nc(OC)n1 — lower, -14.6%
- O=CNC(N1CCN(C(NC=O)C(Cl)(Cl)Cl)CC1)C(Cl)(Cl)Cl (stereo not given) — higher, -2.65%
- Cc1cc(C)nc(Nc2ccccc2)n1 — higher, 9.99%
- CCCCC(=O)Cl — higher, -6.02%
- CCCCN(CCCCO)N=O — higher, 6.04%
- C#CCN1C(=O)COc2cc(F)c(N3C(=O)C4=C(CCCC4)C3=O)cc21 — higher, 12.4%
- N#CCBr — higher, 7.35%
- CCC(C)n1c(=O)[nH]c(C)c(Br)c1=O (stereo not given) — higher, 2.92%
- C=C(C)CN(CC)c1c([N+](=O)[O-])cc(C(F)(F)F)cc1[N+](=O)[O-] — higher, 6.78%
- OCCSCSCCO — higher, 3.49%
- CCCCOC(=O)[C@@H](C)Oc1ccc(Oc2ccc(C#N)cc2F)cc1 — higher, 1.49%
- CCC#N — higher, 7.76%
- CCC(=O)c1ccccc1 — higher, -1.51%
- N#CCNCC#N — higher, -0.38%
- CC(=O)CCc1ccc2c(c1)OCO2 — higher, 0.665%

Point of comparison: CC(=O)Nc1cc([As](=O)(O)O)ccc1O, “activity change, negative = cytotoxicity” value -5.32% [at 35.3 µM]. Against it:
- Cc1ncc2n1-c1ccc(Cl)cc1C(c1ccccc1F)=NC2 — lower, -13.5% [at 35.3 µM]
- Cc1nnc2n1-c1sc(CCC(=O)N3CCOCC3)cc1C(c1ccccc1Cl)=NC2 — higher, 5.79% [at 35.3 µM]
- C[C@]12CC[C@H]3[C@@H](CCC4=CC(=O)CC[C@@]43C)[C@@H]1CC[C@@H]2C(=O)O — higher, -2.94% [at 35.3 µM]
- Fc1cc(Br)ccc1CBr — higher, 8.91% [at 35.3 µM]
- CCOC(=O)C1(c2ccccc2)CCN(CCc2ccc(N)cc2)CC1 — lower, -5.37% [at 35.3 µM]

Work on CC1=C(C(=O)O)N2C(=O)[C@@H](N)[C@H]2SC1 yielded an activity change, negative = cytotoxicity of 0.296% [at 15.8 µM].

With COc1cccc2c1cc([N+](=O)[O-])c1c(C(=O)O)cc3c(c12)OCO3 the Potency was 54.9 µM (active).
